High-throughput results (PubChem BioAssay)
JMJD2A Tudor inh: qHTS Assay for Inhibitors of JMJD2A-Tudor Domain | Lysine-specific demethylase 4A (Homo sapiens), O75164 | 4.4% of 390,000 active | Potency, µM (titrated, usually from 114 µM), actives largely listed as inhibitors | AlphaScreen JMJD2A-Tudor / H3K4me3 peptide binding | AID 504339, 2011; further: nearly all actives have a fitted effect of over 50% in size
G9a block: qHTS Assay for Inhibitors of Histone Lysine Methyltransferase G9a | AID 504332, 2011 | 8.8% of 350,000 active | Histone-lysine N-methyltransferase EHMT2 (Homo sapiens), Q96KQ7 | G9a H3K9 monomethylation, AlphaScreen, 2 h | Potency, µM (titrated, usually from 102 µM), actives largely listed as inhibitors; further: nearly all actives have a fitted effect of over 75% in size
Target sequence (Q96KQ7 913-1193 limits assumed): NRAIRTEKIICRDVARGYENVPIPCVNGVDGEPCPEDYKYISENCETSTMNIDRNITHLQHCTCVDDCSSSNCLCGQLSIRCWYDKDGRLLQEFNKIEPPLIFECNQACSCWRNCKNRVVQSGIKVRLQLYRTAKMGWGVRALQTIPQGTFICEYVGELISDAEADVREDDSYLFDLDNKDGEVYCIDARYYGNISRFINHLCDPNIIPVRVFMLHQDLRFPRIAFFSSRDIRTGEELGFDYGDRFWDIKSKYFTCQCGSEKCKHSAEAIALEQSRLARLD
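Readings reflect AlphaScreen signal from monomethyl-H3K9 antibody detection. HMT at 20 nM; substrate b-H3K9 500 nM; cofactor SAM 20 uM; 2 h RT reaction; compounds tested as titrations in qHTS with 15 min preincubation.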
BAZ2B block: qHTS Assay for Inhibitors of BAZ2B. Bromodomain adjacent to zinc finger domain protein 2B (Homo sapiens), Q9UIF8. AlphaScreen BAZ2B-H3K14Ac peptide displacement. Potency, µM (highest dose often 114 µM), hits mostly inhibitors. 4.4% of 360,000 active; further: nearly all actives have a fitted effect of over 60% in size
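Multi-concentration screen (max 110 uM) measuring displacement of acetylated histone H3 peptide from BAZ2B by AlphaScreen, using 50 nM protein, 50 nM peptide and 10 ug/mL streptavidin donor plus Ni-chelate acceptor beads.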
HP1b chromo inh: HTS for Inhibitors of HP1-beta Chromodomain Interactions with Methylated Histone Tails; 0.56% of 390,000 active; AlphaScreen HP1-beta / biotin-H3K9me3 peptide binding; Potency, µM (doses to about 114 µM), actives largely listed as inhibitors; AID 540317, 2011; further: nearly all actives have a fitted effect of over 70% in size
Target sequence (P83916 whole entry, looked up): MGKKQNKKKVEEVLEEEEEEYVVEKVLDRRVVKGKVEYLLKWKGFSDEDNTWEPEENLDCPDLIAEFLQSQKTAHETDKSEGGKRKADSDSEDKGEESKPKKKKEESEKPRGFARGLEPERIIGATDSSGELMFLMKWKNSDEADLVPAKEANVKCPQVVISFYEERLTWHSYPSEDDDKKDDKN
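HP1-beta protein (50 nM final) preincubated 30 min at room temperature with biotinylated H3(1-18)K9me3 peptide (50 nM) in PBS pH 7.4, 0.01% Tween-20, then compound added for 30 min. AlphaScreen streptavidin donor/nickel chelate acceptor beads (10 ug/mL final), 30 min dark, luminescence read.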
PI5P4K alpha inh: qHTS for Inhibitors of phosphatidylinositol 5-phosphate 4-kinase (PI5P4K) | Phosphatidylinositol 5-phosphate 4-kinase type-2 alpha (Homo sapiens), P48426 | PI5P4Kalpha enzyme, ADP-Glo luminescence, 60 min; active compounds read low | max response, % | 1.2% of 330,000 active | AID 652105, 2013; active means max response of -50% or lower; inconclusive means between -30% and -50%; inactive means -30% or higher; further: value at the top dose of about 77 µM
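Single end-point luminescence (ADP-Glo) quantified ADP from PI5P4Kalpha turnover; ATP 5 microM final, 1 h at RT, 0.1% CHAPS and 0.28 mM EGTA in HEPES pH 7.4.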
L3MBTL1 inh: qHTS Assay for the Inhibitors of L3MBTL1; Lethal(3)malignant brain tumor-like protein 1 (Homo sapiens), Q9Y468; AlphaScreen L3MBTL1–H3K9me1 peptide binding; Potency, µM (titrated, usually from 57.1 µM), actives largely listed as inhibitors; 0.66% of 230,000 active; further: nearly all actives have a fitted effect of over 60% in size
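First, the protein-peptide complex forms for 30 min at room temperature (L3MBTL1 50 nM, biotinylated H3K9me1 peptide 75 nM). Next, compounds are pin-transferred and incubated 30 min. Finally, AlphaScreen beads are added and read after 30 min.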
Numbers stand for hits; i = inactive; ? = inconclusive; nt = not tested or not shown; ! = a repeat was not active; [ ] = remark or other dose. Shown are actives, neighbours in structure and some others; about 11% of the full set was active somewhere. Unless noted, the call rests on the fitted dose curve; in most records, active means well fitted inhibition curve with a large enough effect; inconclusive means small, poorly fitted or top-dose-only effect; inactive means no such curve, though single readings can be large or run the other way.

SMILES	JMJD2A Tudor inh	G9a block	BAZ2B block	HP1b chromo inh	PI5P4K alpha inh	L3MBTL1 inh
c1ccc(-c2nn[nH]n2)nc1	7.1µM	nt	5.6µM	i	i	nt
COc1ccc(N2CCN(Cc3nc(N)nc(Nc4ccccc4OC)n3)CC2)cc1	56µM	40µM	28µM	i	i	?
C/C=C(\C)C(=O)OC1[C@@H]2C=C3C4CC(=O)OC(c5ccoc5)[C@]4(C)CCC3[C@@](C)(C2=O)C(C(O)C(=O)OC)C1(C)C (stereo partly drawn)	nt	i[2.33 µM]	nt	nt	nt	nt
COc1cc(C2NC(=O)NC(C)=C2C(=O)Nc2cc(C)cc(C)c2)ccc1O (stereo not drawn)	i	i	i	i	nt	nt
COc1cc(C(=S)N2CCOCC2)ccc1OC(=O)c1cc(OC)c(OC)c(OC)c1	i	14.1µM	i	i	i	nt
O=C(CN1CCN(S(=O)(=O)c2ccc3ccccc3c2)CC1)N1CCc2ccccc2C1	i	?	i	i	i	i
CCCCCC(=O)Nc1ccccc1N1CCN(c2ccccc2)CC1	i	i	i	i	nt	nt
C#CCOCCOCCOCCNc1nc(N2CCN(C(=O)CCCCCCCCCCNC(=O)[C@H]([C@@H](C)CC)n3cc(CCCCN=C(N)N)nn3)CC2)nc(N2CCN(C(=O)CCCCCCCCCCNC(=O)[C@H](CCCCN)n3cc(C)nn3)CC2)n1	22µM	i[2.33 µM]	50µM	35µM	-89	i
C[C@H](CCC(=O)NCC(=O)O)C1CC[C@H]2C3CC[C@@H]4C[C@H](O)CC[C@]4(C)C3C[C@H](O)[C@]12C (stereo partly drawn)	nt	i	nt	nt	nt	nt
Cc1nn2c(C)c(C(=O)N3CCN(c4ccccc4)CC3)cnc2c1-c1ccccc1	i	i	?	i	nt	nt
O=C(CCl)Nc1cccc(S(=O)(=O)N2CCCCCC2)c1	i	50µM	i	i	i	i
COC(=O)C1C(O)=C(C(C)=Nc2cccc3ccccc23)C(=O)CC1(C)C (stereo not drawn)	79µM	i	i	i	i	i
O=C(COc1ccc(F)cc1)Nc1cc(S(=O)(=O)N2CCCCC2)ccc1N1CCCCC1	?	2µM	?	i	i	i
Cc1c(Cl)cccc1NC(=O)CSc1nc(=O)n(Cc2cccnc2)c2c1CCC2	i	i	i	i	nt	nt
C=CCN(Cc1cccs1)C(=O)CN1CCN(S(=O)(=O)c2ccc3c(c2)OCCCO3)CC1	i	i[2.33 µM]	i	i	i	i
CCOc1ccc2nc(SCC(=O)NC(=O)NCc3ccco3)[nH]c2c1	i	50µM	?	i	?	?
Oc1ccc(Nc2nc(N3CCCC3)c3ccccc3n2)cc1	56.2µM	39.8µM	?	i	i	i
COc1ccccc1N1CCN(C(=O)CSc2n[nH]c(-c3ccccc3Cl)n2)CC1	i	i	i	i	nt	nt
Cc1ccc(-c2nc3c(c(SCC(=O)N4CCOCC4)n2)Cc2c(CO)cnc(C)c2O3)cc1	?	14µM	?	i	i	nt
CCOC(=O)C1Oc2ccccc2C(c2ccccc2)=C1C(C)=O (stereo not drawn)	nt	i	nt	nt	nt	nt
O=C(NC1CC1)c1cc(OCC(F)(F)F)ccc1OCC(F)(F)F	i	i	i	i	i	i
S=c1[nH]nc(-c2ccccc2)n1/N=C/c1cccc(Cl)c1	71µM	nt	i	i	i	i
O=c1c2ccccc2nc(N/N=C/c2c(O)ccc3ccccc23)n1O	50µM	?	28µM	i	-78	?
CCN(CC)c1ccc(NC(=O)C2COc3ccc(OC)cc3C2)c(C)c1 (stereo not drawn)	i	7.9µM	i	i	nt	nt
COc1ccc(CC2=C(O)c3ccccc3C(=O)C2=O)cc1	i	?	?	i	i	i
SMILES	JMJD2A Tudor inh	G9a block	BAZ2B block	HP1b chromo inh	PI5P4K alpha inh	L3MBTL1 inh
S=c1[nH]nc(-c2ccccc2)n1/N=C/c1ccc(Cl)cc1	?	2.5µM	i	i	i	nt
COc1cccc(/C=C/C(=O)c2ccc(NC3=NCCCS3)cc2)c1	?	44.7µM	?	i	i	i
CC(C)c1ncc([N+](=O)[O-])n1C	nt	i[12.7 µM]	nt	nt	nt	nt
CCOC(=O)c1sc(NC(=O)c2ccco2)c(C#N)c1C	i	44.7µM	i	i	i	i
CC1=C(C(N)=O)C(c2cccc(C)c2)n2nc(-c3cccc(C)c3)nc2N1 (stereo not drawn)	i	?	i	i	nt	nt
Cc1cccc2nc(-c3cccc(NS(=O)(=O)c4ccccc4)c3)cn12	i	i	i	i	nt	nt
CCc1ccc2nc(N(CCN(CC)CC)C(=O)c3ccco3)sc2c1	i	i	i	i	nt	nt
CN(C)c1ccc(C(CNS(=O)(=O)c2ccc([N+](=O)[O-])cc2)N2CCCC2)cc1 (stereo not drawn)	45µM	45µM	i	?	i	i
COc1ccc(-c2cc3ccc(O)c(CN4CCN(C)CC4)c3oc2=O)cc1OC	i	i	i	i	nt	nt
C/C(CC1CC(C)(C)OC1=O)=N\NC(N)=S (stereo not drawn)	7.1µM	32µM	?	i	i	i
CC(=O)c1cccc(NC(=O)C2CCN(S(=O)(=O)c3ccc4c(c3)CCCN4C(C)=O)CC2)c1	i	i	i	i	nt	nt
CCCOc1cccc(C2/C(=C(/O)c3ccc4c(c3)CC(C)O4)C(=O)C(=O)N2CCN2CCOCC2)c1 (stereo not drawn)	i	50µM	i	i	i	nt
COC(=O)c1ccccc1NC(=O)NCCc1c(C)nn(C)c1C	i	i	i	i	nt	nt
Cc1nnc(SCC2=C(C(=O)O)N3C(=O)C(NC(=O)Cn4nc(C(F)F)cc4C)C3SC2)s1 (stereo not drawn)	25µM	14µM	50µM	i	i	?
ON(CCc1ccccn1)CCc1ccccn1	14µM	nt	nt	i	i	nt
CCCCn1c(SCC(=O)N2CCC(C)CC2)nc2cc(S(N)(=O)=O)ccc21	i	7.9µM	i	i	nt	i
Cn1c(=O)c2c(nc(N3CCOCC3)n2Cc2cccc(Br)c2)n(C)c1=O	i	i	i	i	nt	nt
CC1CC(N(C(=O)c2ccco2)c2ccccc2)c2ccccc2N1C(=O)c1ccco1 (stereo not drawn)	i	i	i	i	nt	nt
O=S(=O)(c1cccc(C(F)(F)F)c1)N1CCC(Oc2ccc(-n3cnnn3)cc2)CC1	i	i	i	i	nt	nt
COCCNC(=O)CCC1CCN(C/C=C/c2ccccc2OC)CC1	i	nt	i	i	i	i
Cc1ccc(C2/C(=C(/O)c3ccc4c(c3)CC(C)O4)C(=O)C(=O)N2CCCn2ccnc2)cc1 (stereo not drawn)	i	45µM	?	i	i	nt
Cc1c(P(=S)(c2ccccc2)c2ccccc2)c2ccccc2n1C(=O)NCc1ccc(F)cc1	i	nt	nt	nt	nt	nt
COc1ccc(-n2nc3cc(C)c(NC(=O)c4ccc(C)cc4C)cc3n2)cc1Cl	i	?	i	i	nt	nt
CCc1ccccc1NC(=O)c1ccc2c(c1)nnn2C1CCCC1	i	i	i	i	nt	nt
COc1ccc(-c2nc3cc(NC(=O)COc4ccccc4C)ccc3o2)cc1	i	i	i	i	nt	nt
c1ccc(-c2ccc(OCCCn3cncn3)cc2)cc1	i[11.4 µM]	?	56.2µM	?	i	nt
